Source: PubChem BioAssay (National Center for Advancing Translational Sciences (NCATS))
Most compounds without a hit are left out; they make up all but 19% or so of the library.
HT1080 IDH1KD tx – kills HT-1080 cells with IDH1 knockdown; Potency, µM (titrated, usually from 46.1 µM), without a hit: at the highest dose activity, negative = toxicity, usual class: cytotoxic; AID 686971; HT-1080 IDH1 knockdown viability, ATP luminescence, 48 h; 2% of 360,000 active;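 also: potency is read from the fitted curve at half-maximal effect; 0% = DMSO wells and -100% = cell-free medium wells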
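In this qHTS, HT-1080 cells depleted of IDH1 are exposed for 48 h at 37 °C to compound titrations. Toxicity is scored from CellTiter-Glo luminescence, with DMSO as full viability and medium alone as none.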
TDP1 cell CPT – DT40-hTDP1 cell growth loss with CPT; chicken DT40 Tdp1-/-;hTDP1 cells + 20 nM CPT, ATP luminescence, 48 h; Potency, µM (highest dose often 46.2 µM), for inactives: top-dose activity change, negative = growth inhibition, hits mostly inhibitors; 12% of 420,000 active; also: potency is read from the fitted curve at half-maximal effect; nearly all actives have a fitted effect of over 55% in size
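Chicken DT40 Tdp1-/- cells complemented with human TDP1, 400 cells/well, exposed to compounds plus 20 nM camptothecin for at least 48 h at 37 C; viability read as ATP content by CellTiter-Glo luminescence.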
HT1080-NT tox – kills 2HG-producing HT-1080-NT fibrosarcoma cells; HT-1080-NT fibrosarcoma viability, CellTiter-Glo ATP luminescence, 48 h; Potency, µM (series often up to 46.1 µM), for the others: at the top dose activity, negative = less viability, usual class: cytotoxic; 1.6% of 360,000 active; AID 686970;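 also: NT is the 2HG producing partner of a matched IDH1 knockdown line; potency is read from the fitted curve at half-maximal effect; 0% = DMSO-treated cells and -100% = media-only wells without cells; nearly all actives have a fitted effect of over 55% in size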
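Read-out is CellTiter-Glo luminescence after 10 minutes at room temperature, following 48 hours' compound treatment of HT-1080-NT cells (750 cells/well, RPMI, 5% FBS, 37 degrees C).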
IL1B secr inh – blocks inflammasome-driven IL-1 beta release; THP-1 LPS/ATP IL-1B secretion, AlphaLISA, 16 h; hits give low values; activity change, % at 57.5 µM; 4.7% of 360,000 active; in the data active = activity change below about -50%; inconclusive = mostly about -30% to -49%
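THP-1 cells pretreated 1 hr with compounds (up to 57.5 uM final), then stimulated with LPS (250 ng/mL final) plus ATP (1.25 mM final); secreted IL-1B measured by AlphaLISA after 16 hr, decreased signal indicating inhibition.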
DT40 TDP1 no CPT – qHTS for Inhibitors of human tyrosyl-DNA phosphodiesterase 1 (TDP1): qHTS in cells in absence of CPT; DT40 Tdp1-/- hTDP1 cells, no CPT, ATP luminescence, 48 h; 15% of 420,000 active; Potency, µM (doses to about 46.2 µM), for inactives: top-dose activity change, negative = growth inhibition, usual class: inhibitors; also: potency is read from the fitted curve at half-maximal effect; nearly all actives have a fitted effect of over 55% in size
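Growth kinetics read by CellTiter-Glo luminescence after ≥48 hr at 37 °C. Cells: DT40 Tdp1-/- stably carrying human TDP1, 400 per well, compound exposure in the absence of CPT (DMSO vehicle).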
* = called active by the depositor; [ ] = dose if it differs, or a comment. Unless noted, calls follow the shape of the dose curve; as a rule, active = well fitted curve in the direction sought with a large enough effect; inconclusive = small, poorly fitted or top-dose-only effect, or another doubt; inactive = no such curve, though single readings can be large; an effect the other way counts as inactive or inconclusive. Unless noted, % is scaled to controls: 0 for no effect and ±100 for the full control effect.

For C=C(C(=O)c1ccccc1)C(CC(=O)c1ccccc1)c1ccccc1 (centres undefined) the results were HT1080 IDH1KD tx 12µM*, TDP1 cell CPT 4.6µM*, HT1080-NT tox inconclusive, IL1B secr inh -95* and DT40 TDP1 no CPT 4.6µM*.
COc1ccc(C(=O)N2CCN(c3nc(C4CC4)nc4sc(C)c(C)c34)CC2)cc1 was read as HT1080 IDH1KD tx -8%, TDP1 cell CPT inconclusive, HT1080-NT tox -8%, IL1B secr inh -65* and DT40 TDP1 no CPT 21µM*.
CCOc1ccccc1N(C)C(=O)c1c2c(nc3ccccc13)C(=O)N(C1CCCCC1)C2 was read as TDP1 cell CPT 16µM* and DT40 TDP1 no CPT inconclusive.
Cc1cc(C)n(CCNC(=O)[C@H]2O[C@@H](n3ccc(=O)[nH]c3=O)[C@H](O)[C@@H]2O)n1 was read as HT1080 IDH1KD tx 0%, TDP1 cell CPT 0%, HT1080-NT tox 20%, IL1B secr inh -24 and DT40 TDP1 no CPT 0%.
`CC(C)C(=O)NNC(=O)c1cc2sccc2s1` gave HT1080 IDH1KD tx 2%, TDP1 cell CPT 14%, HT1080-NT tox -8%, IL1B secr inh -8 and DT40 TDP1 no CPT -4%.
Screening Cc1[nH]c2ccccc2c1/C=N\NC(=O)c1ccccc1Cl returned HT1080 IDH1KD tx -1%, TDP1 cell CPT -19%, HT1080-NT tox -12%, IL1B secr inh 23 and DT40 TDP1 no CPT -26%.
Cc1ccc(C(=O)C(C)OC(=O)CNS(=O)(=O)c2ccc(C)cc2)cc1 (centres undefined) was read as HT1080 IDH1KD tx -1%, TDP1 cell CPT -15%, HT1080-NT tox 0%, IL1B secr inh 8 and DT40 TDP1 no CPT 22%.
For CCC(C)(NC(=O)c1ccc2c(c1)OCO2)C(=O)NC1CCCCC1 (centres undefined) the results were HT1080 IDH1KD tx 18%, TDP1 cell CPT 3%, HT1080-NT tox 4%, IL1B secr inh -1 and DT40 TDP1 no CPT -1%.
COc1ccc(CNC(=O)COc2cc3c(c4oc(=O)cc(C)c24)CCC(C)(C)O3)cc1 was read as HT1080 IDH1KD tx 7%, TDP1 cell CPT inconclusive, HT1080-NT tox 9%, IL1B secr inh inconclusive and DT40 TDP1 no CPT inconclusive.
C[C@H]1CN([C@@H](C)CO)C(=O)c2cc(Br)cnc2O[C@H]1CN(C)C(=O)c1ccc2c(c1)OCO2 was read as HT1080 IDH1KD tx 5%, TDP1 cell CPT 17%, HT1080-NT tox 5%, IL1B secr inh 20 and DT40 TDP1 no CPT 2%.
For Cc1ccc(SCc2ccc(C(=O)N3CCCCC3)cc2)cc1 the results were HT1080 IDH1KD tx 2%, TDP1 cell CPT -10%, HT1080-NT tox -7%, IL1B secr inh -10 and DT40 TDP1 no CPT inconclusive.
For CCCC1OC2C[C@@H]3[C@H]4CCC5=CC(=O)C=C[C@]5(C)[C@H]4C(O)C[C@]3(C)[C@]2(C(=O)CO)O1 (some centres undefined) the results were TDP1 cell CPT 11µM* and DT40 TDP1 no CPT inconclusive.
`NC(=O)[C@H]1CC2(CC(c3cccc(NC(=O)COc4ccc(Cl)cc4)c3)=NO2)CN1C(=O)c1ccc(Cl)cc1` (some centres undefined) gave HT1080 IDH1KD tx inconclusive, TDP1 cell CPT 18µM*, HT1080-NT tox inconclusive, IL1B secr inh inconclusive and DT40 TDP1 no CPT inconclusive.
Screening COc1ccc(NC(=O)/C(Cl)=C(/Cl)S(=O)(=O)Cc2ccc(C)cc2)cn1 returned HT1080 IDH1KD tx 8.2µM*, TDP1 cell CPT 0.52µM*, HT1080-NT tox 23µM*, IL1B secr inh -119* and DT40 TDP1 no CPT 0.82µM*.
Screening Cc1ccccc1NC(=O)Cn1c(=O)oc2cc(Br)ccc21 returned TDP1 cell CPT inconclusive and DT40 TDP1 no CPT 13µM*.
For Cc1ccccc1NC(=O)Cc1nc(CCl)cs1 the results were HT1080 IDH1KD tx 7%, TDP1 cell CPT inconclusive, HT1080-NT tox 13%, IL1B secr inh inactive and DT40 TDP1 no CPT -30%.
Screening Cc1ccc2nc(-c3ccc(F)cc3)c(NC(C)(C)CC(C)(C)C)n2c1 returned TDP1 cell CPT 16µM* and DT40 TDP1 no CPT 8.2µM*.
